Source: the supplement of paper PMC13380429

Legend:
[1] = system: Vero E6 infected with SARS-CoV-2; test: morphology score (similarity to uninfected cells); higher = more like uninfected cells; conditions: 24 h
[2] = system: Vero E6 infected with SARS-CoV-2; test: SARS-CoV-2 infection rate relative to infected DMSO; higher = more infection, active = 60 or less; conditions: 24 h

CNC1CC(c2ccc(Cl)c(Cl)c2)c2ccccc21 (stereo not drawn) [indatraline] (10 µM) was tested, and the morphology score [1] was -0.112 and the SARS-CoV-2 infection rate [2] was 114% (inactive).
For O=C1CCC(N2C(=O)c3ccccc3C2=O)C(=O)N1 (stereo not drawn) [thalidomide] (10 µM), the morphology score [1] was -0.223 and the SARS-CoV-2 infection rate [2] was 104% (inactive).
NC(=O)c1ccc(-c2nc(-c3ccccn3)c(-c3ccc4c(c3)OCO4)[nH]2)cc1 (10 µM) was tested, and the morphology score [1] was -0.124 and the SARS-CoV-2 infection rate [2] was 109% (inactive).
In the case of C[C@H](CCC(=O)NCCS(=O)(=O)O)[C@H]1CC[C@H]2[C@@H]3[C@@H](O)C[C@@H]4C[C@H](O)CC[C@]4(C)[C@H]3CC[C@]12C [ursodeoxycholyltaurine] (10 µM), the morphology score [1] was 0.0842 and the SARS-CoV-2 infection rate [2] was 102% (inactive).
CCC(C)C(C(=O)OCC[N+](C)(CC)CC)c1ccccc1 (stereo not drawn) [valethamate] (10 µM) was tested, and the morphology score [1] was 0.0952 and the SARS-CoV-2 infection rate [2] was 95% (inactive).
O=C(O)Cc1ccc(CCNS(=O)(=O)c2ccc(Cl)cc2)cc1 [daltroban] (10 µM) was tested, and the morphology score [1] was 0.136 and the SARS-CoV-2 infection rate [2] was 97.5% (inactive).
In the case of CO/N=C1\C[C@]2(C[C@@H]3C[C@@H](C/C=C(\C)C[C@@H](C)/C=C/C=C4\CO[C@@H]5[C@H](O)C(C)=C[C@@H](C(=O)O3)[C@]45O)O2)O[C@H](/C(C)=C/C(C)C)[C@H]1C [moxidectin] (10 µM), the morphology score [1] was 0.272 and the SARS-CoV-2 infection rate [2] was 98.5% (inactive).
O=c1cc(N2CCOCC2)oc2c(-c3cccc4c3sc3ccccc34)cccc12 (0.833333 µM) was tested, and the morphology score [1] was 0.352 and the SARS-CoV-2 infection rate [2] was 68% (inactive).
O=C1NC(=O)C(c2ccccc2)(c2ccccc2)N1 [phenytoin] (10 µM) was tested, and the morphology score [1] was 0.168 and the SARS-CoV-2 infection rate [2] was 97% (inactive).
